In PubChem BioAssay:
Records with an inconclusive call do not appear. The source made the active and inactive calls.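 Rule for the calls, unless noted: active = normalized viability below 100% at a tested concentration; inactive = the rest.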

Assays:
[1] = growth inhibition of DIPG glioma cells, dose response, cell-based, SU-DIPG-XVII, MIPE5.0, CellTiter-Glo, qHTS (AID 1347060; cut-off not given, nearly all actives have AC50 up to about 26 µM;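 for AC50: cells exposed to compound for 48 hours before viability readout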); conditions: SU-DIPG-XVII viability, CellTiter-Glo ATP luminescence
[2] = growth inhibition of DIPG glioma cells, dose response, cell-based, JHH-DIPG-1, MIPE4.0, CellTiter-Glo, qHTS (AID 1347062; cut-off not given, nearly all actives have AC50 up to about 27 µM;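 for AC50: cells exposed to compound for two days before readout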); conditions: JHH-DIPG-1 viability, CellTiter-Glo ATP luminescence
[3] = growth inhibition of DIPG glioma cells, dose response, cell-based, SU-DIPG-IV, MIPE4.0, CellTiter-Glo, qHTS (AID 1347063; cut-off not given, nearly all actives have AC50 up to about 30 µM;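 note: compound exposure lasted 48 hours before the viability readout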); conditions: SU-DIPG-IV viability, CellTiter-Glo ATP luminescence
[4] = growth inhibition of DIPG glioma cells, dose response, cell-based, SU-DIPG-XIII, MIPE5.0, CellTiter-Glo, qHTS (AID 1347064; cut-off not given, nearly all actives have AC50 up to about 23 µM;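 for AC50: cells exposed to compound for 48 hours before the viability read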); conditions: SU-DIPG-XIII viability, CellTiter-Glo ATP luminescence
[5] = viability loss in pontine glioma line – cell-based, SU-DIPG-XXV, MIPE5.0, CellTiter-Glo, qHTS, dose response (AID 1347065; cut-off not given, nearly all actives have AC50 up to about 26 µM;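 note: cells exposed to compound for 48 hours before ATP readout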); conditions: CellTiter-Glo ATP luminescence
[6] = SU-DIPG-VI glioma cell viability, MIPE4.0 library, CellTiter-Glo luminescence, qHTS (AID 1347066; cut-off not given, nearly all actives have AC50 up to about 30 µM;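 note: cells exposed to compound for 48 hours before readout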); conditions: CellTiter-Glo ATP luminescence
[7] = JHH-DIPG-1 glioma cell viability, MIPE5.0 library, CellTiter-Glo luminescence, qHTS (AID 1347067; cut-off not given, nearly all actives have AC50 up to about 26 µM;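 note: cells exposed to compound for 48 hours before readout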); conditions: JHH-DIPG-1 glioma viability, CellTiter-Glo ATP luminescence
[8] = SU-DIPG-XXV glioma cell viability, MIPE5.0 library, qHTS (AID 1347068; cut-off not given, nearly all actives have IC50 up to about 30 µM;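 for IC50: cells exposed to compound for 48 hours before viability readout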)
[9] = sensitizers of A549 cells to miR-34 induction, primary screen, imaging, A549 dox-inducible miR-34, nuclei and caspase counts (AID 1347080;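 active = compounds whose cell count with miR-34 switched on is under 0.7 times the count with it off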); conditions: A549 miR-34 inducible, Hoechst nuclei count, 48 h
[10] = modifiers of HSF1 nuclear foci, imaging, Selleck Cancer Library (AID 1347162; in the data active = plate-normalised HSF1 focus index below about 0.46); conditions: human cells, at 10 µM; SSMD: measured here: HSF1 foci SSMD mean; cell count: measured here: cell number; plate-normalised HSF1 focus index: stronger effect = lower value
[11] = survival rescue of mitochondrial mutant cells in low glucose, primary screen, MELAS cybrids, Rieske KO mouse fibroblasts, CellTiter-Glo (AID 1508586;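 active = mean z-score across replicates of 1.96 or higher in either the MELAS or the Rieske mutant cell line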;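 note: z relative to plate mean and SD of compound and empty wells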)
[12] = ovarian cancer cell viability with rucaparib, profiling panel, oncology-focused library, rucaparib conditional (AID 1508598); conditions: patient-derived ovarian cancer cells, CellTiter-Glo viability, 144 h, stronger effect = lower value

Cc1nc(NC(=O)N2CCC[C@H]2C(N)=O)sc1-c1csc(C(C)(C)C)n1
active: AC50 [1] 11.8 µM | AC50 [2] 4.69 µM | AC50 [3] 2.96 µM | AC50 [4] 7.42 µM | AC50 [5] 4.68 µM | AC50 [6] 9.35 µM

CNC(=O)c1cc(Oc2ccc(NC(=O)Nc3cc(C(C)(C)C)nn3-c3ccc4ncccc4c3)c(F)c2)ccn1
632: cell count ([9]; measured here: total cells without miR-34 induction)
0.469: fold change ([9]; measured here: relative caspase fold change +Dox/-Dox)
inactive: outcome [6] | fold change ([9]; stronger effect = lower value, cell number ratio, induced over uninduced) 0.963 | plate-normalised HSF1 focus index [10] 1.01 | viability ([12]; at 0.000305 µM, OCI-C5x cells, with rucaparib 10 µM, 100% = cells with rucaparib alone) 112% | viability ([12]; at 0.000305 µM, OCI-C5x cells, without rucaparib) 112% | viability ([12]; at 0.000305 µM, OCI-P5x cells, with rucaparib 20 µM, 100% = cells with rucaparib alone) 103% | viability ([12]; at 0.000305 µM, OCI-P5x cells, without rucaparib) 108% | viability ([12]; at 0.00122 µM, OCI-C5x cells, with rucaparib 10 µM, 100% = cells with rucaparib alone) 102% | viability ([12]; at 0.00122 µM, OCI-C5x cells, without rucaparib) 117% | viability ([12]; at 0.00122 µM, OCI-P5x cells, with rucaparib 20 µM, 100% = cells with rucaparib alone) 110% | viability ([12]; at 0.00122 µM, OCI-P5x cells, without rucaparib) 103% | viability ([12]; at 0.00488 µM, OCI-C5x cells, with rucaparib 10 µM, 100% = cells with rucaparib alone) 108% | viability ([12]; at 0.00488 µM, OCI-C5x cells, without rucaparib) 116% | viability ([12]; at 0.00488 µM, OCI-P5x cells, with rucaparib 20 µM, 100% = cells with rucaparib alone) 116% | viability ([12]; at 0.00488 µM, OCI-P5x cells, without rucaparib) 102% | viability ([12]; at 0.0195 µM, OCI-C5x cells, with rucaparib 10 µM, 100% = cells with rucaparib alone) 107% | viability ([12]; at 0.0195 µM, OCI-C5x cells, without rucaparib) 118% | viability ([12]; at 0.0195 µM, OCI-P5x cells, with rucaparib 20 µM, 100% = cells with rucaparib alone) 110% | viability ([12]; at 0.0781 µM, OCI-C5x cells, with rucaparib 10 µM, 100% = cells with rucaparib alone) 115% | viability ([12]; at 0.0781 µM, OCI-C5x cells, without rucaparib) 113% | viability ([12]; at 0.0781 µM, OCI-P5x cells, with rucaparib 20 µM, 100% = cells with rucaparib alone) 114% | viability ([12]; at 0.313 µM, OCI-C5x cells, without rucaparib) 105% | viability ([12]; at 0.313 µM, OCI-P5x cells, with rucaparib 20 µM, 100% = cells with rucaparib alone) 120%
0.93: z-score ([11]; Rieske KO mouse fibroblast survival, CellTiter-Glo 72 h)
608: cell count ([9]; measured here: total cells with miR-34 induction, stronger effect = lower value)
6970: cell count [10]
0.0864: SSMD [10]
active: AC50 [1] 5.9 µM | AC50 [2] 7.43 µM | AC50 [3] 8.33 µM | AC50 [4] 0.0661 µM | AC50 [5] 9.34 µM | AC50 [7] 5.9 µM | IC50 [8] 20.9 µM | z-score ([11]; MELAS cybrid survival, CellTiter-Glo 48 h, stronger effect = higher value) 3.18 | viability ([12]; at 0.0195 µM, OCI-P5x cells, without rucaparib) 97.7% | viability ([12]; at 0.0781 µM, OCI-P5x cells, without rucaparib) 97.7% | viability ([12]; at 0.313 µM, OCI-C5x cells, with rucaparib 10 µM, 100% = cells with rucaparib alone) 96.9% | viability ([12]; at 0.313 µM, OCI-P5x cells, without rucaparib) 96.4% | viability ([12]; at 1.25 µM, OCI-C5x cells, with rucaparib 10 µM, 100% = cells with rucaparib alone) 77.5% | viability ([12]; at 1.25 µM, OCI-C5x cells, without rucaparib) 96.1% | viability ([12]; at 1.25 µM, OCI-P5x cells, with rucaparib 20 µM, 100% = cells with rucaparib alone) 29.9% | viability ([12]; at 1.25 µM, OCI-P5x cells, without rucaparib) 97.7% | viability ([12]; at 5 µM, OCI-C5x cells, with rucaparib 10 µM, 100% = cells with rucaparib alone) 9.96% | viability ([12]; at 5 µM, OCI-C5x cells, without rucaparib) 8.93% | viability ([12]; at 5 µM, OCI-P5x cells, with rucaparib 20 µM, 100% = cells with rucaparib alone) 17.1% | viability ([12]; at 5 µM, OCI-P5x cells, without rucaparib) 4.51%

C/C(=N\NC(=S)N1CCC1)c1ccccn1
active: AC50 [1] 0.00934 µM | AC50 [2] 1.48 µM | AC50 [3] 0.0105 µM | AC50 [4] 0.0235 µM | AC50 [5] 0.0132 µM | AC50 [6] 9.35 µM

O=C(O)CCCCCC(=O)NN=C1CCCC1
inactive: outcome [1] | outcome [2] | outcome [3] | outcome [4] | outcome [5] | outcome [6] | outcome [7] | outcome [8]
